Measurements: PubChem BioAssay AID1159580 (chemical genetic matrix, 2015)
In all, about 5,500 compounds went through this assay and about 2,000 (36%) were called active. Another 18% or so got no clear call; they are omitted. Rule as the data show it: active = normalized growth mostly below about 0.91 (no sharp cut-off); inconclusive = no clear call, values can overlap the other calls; inactive = mostly above about 0.92. The list shows a part of the results.

Assay: chemical genetic growth profiling, strain panel (AID 1159580);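 also: tested at 20 µM; growth read once vehicle control cultures reached saturation at 30 °C; 1 = growth at the plate median or of vehicle wells; lower values mean less growth of the strain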
Conditions: growth OD

Measured: normalized growth

COC(=O)[C@@]1(C)CCC[C@]2(C)c3ccc(O)c(C(C)C)c3CCC12 (stereo partly specified)
inactive: S. cerevisiae deletion strains, locus YKL068W, active compounds read low 0.979 | S. cerevisiae deletion strains, locus YKR026C, strain gcn3, active compounds read low 0.978 | S. cerevisiae deletion strains, locus YKR091W, strain srl3, active compounds read low 0.976 | S. cerevisiae deletion strains, locus YLL001W, strain dnm1, active compounds read low 0.937 | S. cerevisiae deletion strains, locus YLL041C, strain sdh2, active compounds read low 0.965 | S. cerevisiae deletion strains, locus YLR102C, strain apc9, active compounds read low 0.95 | S. cerevisiae deletion strains, locus YLR357W, strain rsc2, active compounds read low 1 | S. cerevisiae deletion strains, locus YLR370C, strain arc18, active compounds read low 1.01 | S. cerevisiae deletion strains, locus YLR384C, strain iki3, active compounds read low 0.998 | S. cerevisiae deletion strains, locus YMR058W, strain fet3, active compounds read low 0.919 | S. cerevisiae deletion strains, locus YMR078C, strain ctf18, active compounds read low 0.96 | S. cerevisiae deletion strains, locus YMR125W, strain sto1, active compounds read low 0.959 | S. cerevisiae deletion strains, locus YMR129W, active compounds read low 0.96 | S. cerevisiae deletion strains, locus YMR231W, strain pep5, active compounds read low 0.996 | S. cerevisiae deletion strains, locus YNL067W, strain RPL9B, active compounds read low 0.903 | S. cerevisiae deletion strains, locus YNL248C, strain rpa49, active compounds read low 0.916 | S. cerevisiae deletion strains, locus YNL250W, strain rad50, active compounds read low 0.934 | S. cerevisiae deletion strains, locus YNL271C, strain bni1, active compounds read low 0.971 | S. cerevisiae deletion strains, locus YNL322C, strain KRE1 (second series), active compounds read low 0.985 | S. cerevisiae deletion strains, locus YNR049C, strain mso1, active compounds read low 0.964 | S. cerevisiae deletion strains, locus YOL012C, strain htz1 0.967 | S. cerevisiae deletion strains, locus YOR136W, strain idh2, active compounds read low 0.929 | S. cerevisiae deletion strains, locus YOR316C, strain cot1, active compounds read low 0.984 | S. cerevisiae deletion strains, locus YPL078C, strain atp4, active compounds read low 0.924 | S. cerevisiae deletion strains, locus YPR141C, strain kar3, active compounds read low 0.987
active: S. cerevisiae deletion strains, locus YJR066W, strain TOR1, active compounds read low 0.689 | S. cerevisiae deletion strains, locus YKL009W, strain mrt4, active compounds read low 0.859 | S. cerevisiae deletion strains, locus YKL085W, strain MDH1 (second series), active compounds read low 0.522 | S. cerevisiae deletion strains, locus YKL085W, strain MDH1, active compounds read low 0.522 | S. cerevisiae deletion strains, locus YKL160W, strain elf1, active compounds read low 0.881 | S. cerevisiae deletion strains, locus YKR001C, strain vps1, active compounds read low 0.231 | S. cerevisiae deletion strains, locus YLL026W, active compounds read low 0.843 | S. cerevisiae deletion strains, locus YLR027C, strain aat2, active compounds read low 0.354 | S. cerevisiae deletion strains, locus YLR039C, strain RIC1, active compounds read low 0.245 | S. cerevisiae deletion strains, locus YLR058C, strain SHM2, active compounds read low 0.661 | S. cerevisiae deletion strains, locus YLR113W, strain HOG1, active compounds read low 0.284 | S. cerevisiae deletion strains, locus YLR221C, strain rsa3, active compounds read low 0.619 | S. cerevisiae deletion strains, locus YLR258W, strain gsy2, active compounds read low 0.786 | S. cerevisiae deletion strains, locus YLR262C, strain YPT6 (second series), active compounds read low 0.208 | S. cerevisiae deletion strains, locus YLR268W, strain sec22, active compounds read low 0.85 | S. cerevisiae deletion strains, locus YLR320W, strain mms22, active compounds read low 0.695 | S. cerevisiae deletion strains, locus YLR330W, strain CHS5, active compounds read low 0.662 | S. cerevisiae deletion strains, locus YLR342W, strain FKS1 (second series), active compounds read low 0.42 | S. cerevisiae deletion strains, locus YLR342W, strain FKS1, active compounds read low 0.596 | S. cerevisiae deletion strains, locus YLR371W, strain rom2, active compounds read low 0.444 | S. cerevisiae deletion strains, locus YLR418C, strain cdc73, active compounds read low 0.297 | S. cerevisiae deletion strains, locus YML016C, strain PPZ1, active compounds read low 0.889 | S. cerevisiae deletion strains, locus YML032C, strain rad52, active compounds read low 0.732 | S. cerevisiae deletion strains, locus YML120C, strain ndi1, active compounds read low 0.222 | S. cerevisiae deletion strains, locus YML124C, strain tub3, active compounds read low 0.922 | S. cerevisiae deletion strains, locus YMR205C, strain PFK2, active compounds read low 0.649 | S. cerevisiae deletion strains, locus YMR223W, strain ubp8, active compounds read low 0.828 | S. cerevisiae deletion strains, locus YMR263W, strain SAP30, active compounds read low 0.657 | S. cerevisiae deletion strains, locus YMR307W, strain GAS1, active compounds read low 0.509 | S. cerevisiae deletion strains, locus YNL071W, strain lat1, active compounds read low 0.684 | S. cerevisiae deletion strains, locus YNL153C, strain GIM3, active compounds read low 0.788 | S. cerevisiae deletion strains, locus YNL183C, strain NPR1, active compounds read low 0.715 | S. cerevisiae deletion strains, locus YNL209W, strain ssb2, active compounds read low 0.856 | S. cerevisiae deletion strains, locus YNL233W, strain BNI4, active compounds read low 0.563 | S. cerevisiae deletion strains, locus YNL298W, strain CLA4, active compounds read low 0.883 | S. cerevisiae deletion strains, locus YNL307C, strain MCK1, active compounds read low 0.502 | S. cerevisiae deletion strains, locus YNR052C, strain pop2, active compounds read low 0.629 | S. cerevisiae deletion strains, locus YOL147C, strain pex11, active compounds read low 0.681 | S. cerevisiae deletion strains, locus YOR001W, strain rrp6, active compounds read low 0.636 | S. cerevisiae deletion strains, locus YOR061W, strain CKA2, active compounds read low 0.859 | S. cerevisiae deletion strains, locus YOR069W, strain VPS5, active compounds read low 0.854 | S. cerevisiae deletion strains, locus YOR070C, strain gyp1, active compounds read low 0.693 | S. cerevisiae deletion strains, locus YOR080W, strain dia2, active compounds read low 0.715 | S. cerevisiae deletion strains, locus YOR083W, strain WHI5, active compounds read low 0.835 | S. cerevisiae deletion strains, locus YOR106W, strain vam3, active compounds read low 0.373 | S. cerevisiae deletion strains, locus YOR144C, strain elg1, active compounds read low 0.711 | S. cerevisiae deletion strains, locus YOR184W, strain ser1, active compounds read low 0.355 | S. cerevisiae deletion strains, locus YOR231W, strain MKK1, active compounds read low 0.575 | S. cerevisiae deletion strains, locus YOR265W, strain rbl2, active compounds read low 0.741 | S. cerevisiae deletion strains, locus YOR270C, strain vph1, active compounds read low 0.612 | S. cerevisiae deletion strains, locus YOR290C, strain snf2, active compounds read low 0.776 | S. cerevisiae deletion strains, locus YPL051W, strain arl3, active compounds read low 0.539 | S. cerevisiae deletion strains, locus YPL055C, strain LGE1, active compounds read low 0.403 | S. cerevisiae deletion strains, locus YPL106C, strain sse1, active compounds read low 0.505 | S. cerevisiae deletion strains, locus YPL240C, strain hsp82, active compounds read low 0.697 | S. cerevisiae deletion strains, locus YPL256C, strain CLN2, active compounds read low 0.682 | S. cerevisiae deletion strains, locus YPR119W, strain clb2, active compounds read low 0.799 | S. cerevisiae deletion strains, locus YPR163C, strain tif3, active compounds read low 0.817 | S. cerevisiae deletion strains, locus YPR167C, strain met16, active compounds read low 0.773 | S. cerevisiae deletion strains, strain wtn01, active compounds read low 0.812 | S. cerevisiae strains, strain wild type, active compounds read low 0.458
